Results as given in PubChem BioAssay (EPA / NIEHS).
“And” between values parts separate entries of the source, which are not always exact repeats. Equal entries are not always repeated. More than one record can exist for a structure, and the calls need not agree. The source made the active and inactive calls. How the source made its calls: active means hit-call score of the fitted dose curve at least 0.9, where 1 is the maximum; inactive means score below 0.9.

Experiments:
[1] = read-out: Interleukin-8 (IL8), CXCL8 (gene 3576); experiment: BSK_MyoF_IL8: BioMAP Diversity Plus: MyoF Assay for Interleukin-8 (IL8) Biomarker Activity (AID 2284261); settings: primary human lung fibroblasts
Method in brief: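 IL-8 levels were measured by ELISA in human lung fibroblasts harvested 24 h after compound addition. Responses were analysed as gain of signal over the DMSO baseline.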

[2] = read-out: Decorin, DCN (gene 1634); experiment: BSK_MyoF_Decorin: BioMAP Diversity Plus: MyoF Assay for Decorin Biomarker Activity (AID 2284265); settings: primary human lung fibroblasts
Method in brief: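 Compound is added to lung fibroblast cultures; cells incubate 24 h; decorin is then measured by ELISA; the response is analysed upward against DMSO controls.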

[3] = BSK_MyoF_SRB: Viability Assessment in the BioMAP Diversity Plus: MyoF Assay (AID 2284267); settings: primary human lung fibroblasts;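 further: total protein by SRB absorbance in parallel cultures as cytotoxicity measure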
Method in brief: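 Human lung fibroblasts, 24 h after chemical dosing; total protein measured by 0.1% sulforhodamine B staining after 10% TCA fixation, read at 560 nm, fitted relative to DMSO baseline.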

[4] = read-out: Matrix Metallopeptidase 1 (MMP1), MMP1 (gene 4312); experiment: BSK_MyoF_MMP1: BioMAP Diversity Plus: MyoF Assay for Matrix Metallopeptidase 1 (MMP1) Biomarker Activity (AID 2284268); settings: primary human lung fibroblasts
Method in brief: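 Lung fibroblast cultures were dosed with test chemicals and, after 24 h, MMP1 levels were measured by ELISA; responses were referenced to DMSO and analysed for increases.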

[5] = read-out: TIMP metallopeptidase inhibitor 1 (TIMP1), TIMP1 (gene 7076); experiment: BSK_MyoF_TIMP1: BioMAP Diversity Plus: MyoF Assay for TIMP metallopeptidase inhibitor 1 (TIMP1) Biomarker Activity (AID 2284269); settings: primary human lung fibroblasts
Method in brief: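 ELISA read-out of TIMP-1 from primary human lung fibroblast cultures 24 h after compound dosing; gain of signal relative to DMSO vehicle baseline defines activity.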

[6] = read-out: CD90, THY1 (gene 7070); experiment: BSK_BF4T_CD90: BioMAP Diversity Plus: BF4T Assay for CD90 Biomarker Activity (AID 2284262); settings: primary human bronchial epithelial cells with fibroblasts
Method in brief: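 Co-culture of human bronchial epithelial cells and dermal fibroblasts, 24 h compound exposure. Cell-surface CD90 measured by ELISA relative to DMSO; parallel SRB total-protein staining for cytotoxicity.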

[7] = read-out: Interleukin-8 (IL8), CXCL8 (gene 3576); experiment: BSK_BF4T_IL8: BioMAP Diversity Plus: BF4T Assay for Interleukin-8 (IL8) Biomarker Activity (AID 2284263); settings: primary human bronchial epithelial cells with fibroblasts
Method in brief: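 Human bronchial epithelial cells with dermal fibroblasts co-culture; IL-8 measured by ELISA 24 hours after dosing, fitted vs DMSO. Cytotoxicity tracked in parallel cultures by SRB total-protein staining.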

[8] = read-out: Interleukin-1 alpha (IL1a), IL1A (gene 3552); experiment: BSK_BF4T_IL1a: BioMAP Diversity Plus: BF4T Assay for Interleukin-1 alpha (IL1a) Biomarker Activity (AID 2284264); settings: primary human bronchial epithelial cells with fibroblasts
Method in brief: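 Human bronchial epithelial cells co-cultured with dermal fibroblasts, dosed and read at 24 h. Secreted/surface IL-1α quantified by ELISA; gain-of-signal fitted relative to DMSO baseline. Parallel SRB total-protein staining tracked cytotoxicity.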

[9] = read-out: KRT18 (gene 3875); experiment: BSK_BF4T_Keratin818: BioMAP Diversity Plus: BF4T Assay for Keratin 818 Biomarker Activity (AID 2284266); settings: primary human bronchial epithelial cells with fibroblasts
Method in brief: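 Co-culture of human bronchial epithelial cells and dermal fibroblasts, chemical exposure 24 h. Keratin 8/18 measured by ELISA; positive-direction fit vs DMSO. SRB total protein run in parallel cultures for cytotoxicity.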

[10] = read-out: Matrix Metallopeptidase 1 (MMP1), MMP1 (gene 4312); experiment: BSK_BF4T_MMP1: BioMAP Diversity Plus: BF4T Assay for Matrix Metallopeptidase 1 (MMP1) Biomarker Activity (AID 2284270); settings: primary human bronchial epithelial cells with fibroblasts
Method in brief: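 Co-culture of human bronchial epithelial cells and dermal fibroblasts; MMP-1 levels measured by ELISA 24 hours after chemical dosing, relative to DMSO. Cytotoxicity checked in parallel cultures by SRB total-protein staining.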

[11] = read-out: Matrix Metallopeptidase 3 (MMP3), MMP3 (gene 4314); experiment: BSK_BF4T_MMP3: BioMAP Diversity Plus: BF4T Assay for Matrix Metallopeptidase 3 (MMP3) Biomarker Activity (AID 2284271); settings: primary human bronchial epithelial cells with fibroblasts
Method in brief: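 Co-culture of human bronchial epithelial cells and dermal fibroblasts dosed 24 h; MMP-3 measured by ELISA, positive-direction fit versus DMSO. Cytotoxicity tracked by SRB total-protein staining (560 nm) in parallel cultures.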

[12] = read-out: Tissue plasminogen activator (tPA), PLAT (gene 5327); experiment: BSK_BF4T_tPA: BioMAP Diversity Plus: BF4T Assay for Tissue plasminogen activator (tPA) Biomarker Activity (AID 2284272); settings: primary human bronchial epithelial cells with fibroblasts
Method in brief: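 tPA level quantified by ELISA at 24 h post-treatment in bronchial epithelial/dermal fibroblast co-cultures, gain of signal scored against DMSO baseline. Parallel cultures stained with 0.1% SRB (560 nm) to flag overt cytotoxicity.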

[13] = read-out: Plasminogen Activator Inhibitor-1 (PAI1), SERPINE1 (gene 5054); experiment: BSK_BF4T_PAI1: BioMAP Diversity Plus: BF4T Assay for Plasminogen Activator Inhibitor-1 (PAI1) Biomarker Activity (AID 2284273); settings: primary human bronchial epithelial cells with fibroblasts
Method in brief: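 Co-culture of human bronchial epithelial cells and dermal fibroblasts exposed to compound for 24 h. PAI-1 measured by ELISA; activity fitted in positive direction versus DMSO. Parallel SRB staining assessed overt cytotoxicity.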

[14] = BSK_BF4T_SRB: Viability Assessment in the BioMAP Diversity Plus: BF4T Assay (AID 2284274); settings: primary human bronchial epithelial cells with fibroblasts;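 on AC50: total cell protein by sulforhodamine B staining as a cytotoxicity measure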
Method in brief: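 Co-culture of human bronchial epithelial cells and dermal fibroblasts (BioMAP BF4T) exposed 24 h. Total protein by sulforhodamine B staining (0.1% SRB after 10% TCA fixation, 560 nm) in parallel cultures; fitted vs DMSO.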

[15] = read-out: urokinase Plasminogen Activator (uPA), PLAU (gene 5328); experiment: BSK_BF4T_uPA: BioMAP Diversity Plus: BF4T Assay for urokinase Plasminogen Activator (uPA) Biomarker Activity (AID 2284275); settings: primary human bronchial epithelial cells with fibroblasts
Method in brief: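 Co-culture of human bronchial epithelial cells and dermal fibroblasts; uPA quantified by ELISA 24 hours after dosing, fitted relative to DMSO. Parallel SRB total-protein staining assessed overt cytotoxicity.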

[16] = read-out: Matrix Metallopeptidase 9 (MMP9), MMP9 (gene 4318); experiment: BSK_BF4T_MMP9: BioMAP Diversity Plus: BF4T Assay for Matrix Metallopeptidase 9 (MMP9) Biomarker Activity (AID 2284276); settings: primary human bronchial epithelial cells with fibroblasts
Method in brief: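 Co-culture of human bronchial epithelial cells and dermal fibroblasts dosed for 24 h; MMP-9 quantified by ELISA and fitted upward versus DMSO. Cytotoxicity monitored in parallel cultures by SRB total-protein staining at the biomarker time point.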

[17] = read-out: Interleukin-8 (IL8), CXCL8 (gene 3576); experiment: BSK_IMphg_IL8: BioMAP Diversity Plus: IMphg Assay for Interleukin-8 (IL8) Biomarker Activity (AID 2284277); settings: primary human endothelial cells with macrophages
Method in brief: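 Co-culture of human venular endothelial cells and macrophages exposed to chemicals for 24 h; IL-8 quantified by ELISA and compared against the DMSO baseline, with SRB total-protein staining in parallel cultures for cytotoxicity.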

[18] = read-out: Intercellular Adhesion Molecule 1 (ICAM1), ICAM1 (gene 3383); experiment: BSK_BE3C_ICAM1: BioMAP Diversity Plus: BE3C Assay for Intercellular Adhesion Molecule 1 (ICAM1) Biomarker Activity (AID 2284278); settings: primary human bronchial epithelial cells
Method in brief: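 Primary human bronchial epithelial cells in BE3C system, 24 h after chemical dosing; cell-surface ICAM-1 measured by ELISA relative to DMSO. Parallel SRB staining (0.1% SRB after 10% TCA fixation, read at 560 nm) assessed cytotoxicity.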

[19] = read-out: Interferon-inducible T-cell alpha chemoattractant (ITAC), CXCL11 (gene 6373); experiment: BSK_BE3C_ITAC: BioMAP Diversity Plus: BE3C Assay for Interferon-inducible T-cell alpha chemoattractant (ITAC) Biomarker Activity (AID 2284279); settings: primary human bronchial epithelial cells
Method in brief: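 ELISA read-out of I-TAC after 24 h chemical dosing of human lung primary bronchial epithelial cells; gain-of-signal fit vs DMSO baseline. Parallel SRB total-protein staining (0.1% SRB, 10% TCA fixation, 560 nm) assessed cytotoxicity.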

[20] = read-out: Interleukin-8 (IL8), CXCL8 (gene 3576); experiment: BSK_BE3C_IL8: BioMAP Diversity Plus: BE3C Assay for Interleukin-8 (IL8) Biomarker Activity (AID 2284280); settings: primary human bronchial epithelial cells
Method in brief: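 IL-8 signal gain, normalised to DMSO vehicle, was scored after a 24 h chemical exposure of primary human bronchial epithelial cells, with detection by ELISA.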

Measured: AC50

COc1cc(OC)nc(NC(=O)NS(=O)(=O)c2ncccc2C(=O)N(C)C)n1
inactive: [1] | [2] | [3] | [4] | [5]

O=S(=O)(c1ccc(Cl)cc1)c1ccc(Cl)cc1
inactive: [1] | [2] | [3] | [4] | [5]

BrCCBr
inactive: [1] | [2] | [3] | [4] | [5]

O=C(O)CCC(F)(C(F)(F)F)C(F)(F)F
inactive: all assays above

COP(=S)(OC)Oc1c(Cl)cc(C)cc1Cl
inactive: [1] | [2] | [3] | [4] | [5]

O=Cc1cccc(Oc2ccccc2)c1
inactive: [1] | [2] | [3] | [4] | [5]

O=C(O)C(F)(F)C(F)(F)C(F)(F)C(F)(F)C(F)(F)C(F)(F)C(F)(F)C(F)(F)C(F)(F)C(F)(F)F
active: [1] 6.34 µM and 6.43 µM | [6] 4.83 µM | [7] 5.82 µM and 5.74 µM | [8] 5.56 µM and 6.17 µM | [2] 5.02 µM and 5.16 µM | [9] 5.05 µM and 5.17 µM | [3] 5.01 µM and 5.05 µM | [5] 4.33 µM and 5.2 µM | [10] 5.11 µM and 5.66 µM | [11] 5.26 µM and 3.33 µM | [12] 4.42 µM and 5.58 µM | [13] 5.2 µM and 6.13 µM | [14] 5.49 µM and 5.63 µM | [15] 6.49 µM and 6.17 µM | [16] 4.36 µM and 5.37 µM | [18] 5.73 µM and 6.33 µM | [19] 2.65 µM and 2.84 µM | [20] 4.19 µM and 3.81 µM
inactive: [6] | [4] | [17]

C(=NC1CCCCC1)=NC1CCCCC1
active: [1] 33.1 µM | [3] 7.2 µM | [4] 4.75 µM | [5] 6.97 µM
inactive: [2]

CC(C)CCCCCCOC(=O)c1ccccc1C(=O)OCCCCCCC(C)C
inactive: [1] | [2] | [3] | [4] | [5]

Nc1ccc(-c2ccc(N)c(Cl)c2)cc1Cl
inactive: [2] | [5]
active: [1] 2.04 µM | [3] 24.9 µM | [4] 7.38 µM

NC(=S)Nc1ccccc1
inactive: [1] | [2] | [3] | [4] | [5]

COC(=O)Cc1ccccc1
inactive: [18] | [19] | [20]

Oc1c(I)cc(I)cc1I
active: [1] 3.55 µM | [3] 18.2 µM | [4] 5.11 µM
inactive: [2] | [5]

CCSC(C)CC1CC(=O)C(C(CC)=NOC/C=C/Cl)=C(O)C1 (centres undefined)
inactive: [1] | [2] | [3] | [4] | [5]

Nc1ncc([N+](=O)[O-])s1
inactive: [1] | [2] | [3] | [4] | [5]

OCc1ccco1
inactive: [1] | [2] | [3] | [4] | [5]

ClC(Cl)=C(Cl)C(Cl)=C(Cl)Cl
inactive: [2] | [3] | [4] | [5]
active: [1] 15.1 µM

Oc1ccc(-c2ccccc2)cc1
inactive: [1] | [2] | [3] | [4] | [5]
